# PubChem BioAssay AID2153 (The Scripps Research Institute Molecular Screening Center, 2009)
# Hit rate of the full screen: of about 2,400 compounds, about 2,000 (83%) were called active. The set was probably picked from earlier hits. These entries were drawn from the full list. Unmarked numbers belong to inactive results.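 Rule for the calls: active = inhibition above the solvent-only control well mean plus 3 SD, limit set per screening run (cut at about 23% in these data); inactive = the rest.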
# Target: Guanyl-specific ribonuclease T1 (Aspergillus oryzae (strain ATCC 42149 / RIB 40)) (UniProt P00651)
# Experiment: blockers of Aspergillus RNase T1 cleavage – biochemical, fluorescence polarization, counter-screen for TPT1 inhibitor project (AID 2153);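 note: plate controls were DMSO wells with enzyme for no effect and wells without RNase T1 for full effect; inhibitors block cleavage so intact labeled substrate keeps polarization high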
# Details: 1536-well, at 5 µM, active compounds read high
# Sequence of Guanyl-specific ribonuclease T1 (Aspergillus oryzae (strain ATCC 42149 / RIB 40)) (P00651 whole entry, looked up): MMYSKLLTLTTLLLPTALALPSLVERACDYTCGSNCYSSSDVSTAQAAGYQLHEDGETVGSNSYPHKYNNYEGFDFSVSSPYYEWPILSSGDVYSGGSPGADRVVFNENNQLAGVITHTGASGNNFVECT
row,SMILES,inhibition
1,CCN1/C(=C\c2ccc3ccccc3[n+]2CC)Sc2cc(C)ccc21,88.3% (active)
2,COc1ccccc1/C=N/Nc1nc(C)c(C(C)=O)s1,39.1% (active)
3,Cc1cccc2cc3c(N)c(C(=O)N4CCCc5ccccc54)sc3nc12,68.5% (active)
4,O=C(O)C(c1ccccc1)N1C(=O)/C(=C\c2ccc(-c3cccc(Cl)c3)o2)SC1=S (stereo not given),146% (active)
5,COc1cc(/C=C2/C(=O)NN(c3cccc(Cl)c3)C2=O)cc(Br)c1O,150% (active)
6,Cc1cccc(NC(=O)c2ccc(COc3ccccc3[N+](=O)[O-])o2)n1,8.35%
7,CN(c1ccccc1)c1ccc(/C=c2\s/c(=C(/C#N)C(=O)C(C)(C)C)n(Cc3ccco3)c2=O)cc1,125% (active)
8,N#C/C(=C/c1ccc(N2CCCCC2)o1)C(=O)NCCc1c[nH]c2ccccc12,170% (active)
9,CCOc1ccc(/C=C2\SC(=S)N(NC(=O)c3ccncc3)C2=O)cc1OC,65.5% (active)
10,COc1cc(/C=C2/SC(=S)N(Cc3ccccc3)C2=O)cc(OC)c1O,108% (active)
11,CN=c1scc(-c2cc(OC)ccc2OC)n1/N=C/c1c(C)[nH]c2ccccc12,32.1% (active)
12,O=C(C[n+]1cc(Br)cc2ccccc21)c1ccc(F)cc1,54.2% (active)
13,O=C(NNc1c2ccccc2nc2ccccc12)c1cc2ccccc2cc1O,46.8% (active)
14,O=S(=O)(O)Oc1c[nH]c2ccccc12,49.5% (active)
15,Cn1ccc(=NC=C(C#N)C#N)c2ccccc21,31.9% (active)
16,COc1ccc(N=C(C)c2sc3ccccc3c2O)cc1,82.8% (active)
17,Cc1sc2nc(COC(=O)C(NC(=O)c3ccc(Cl)cc3Cl)C(C)C)[nH]c(=O)c2c1C (stereo not given),66.8% (active)
18,CCOC(=O)/C(C#N)=C/c1ccc(N2CCCCC2)cc1,129% (active)
19,CCOC(=O)C1=C(C)Nc2sc(C(=O)c3ccc(Br)cc3)c(N)c2C1c1ccc(C(=O)OC)cc1 (stereo not given),37.3% (active)
20,O=C(Cc1nc2ccccc2[nH]c1=O)c1ccc(Cl)cc1,65.7% (active)

row,SMILES,inhibition
1,Cc1ccc(-n2c(C)cc(/C=N/Nc3ccc([N+](=O)[O-])cn3)c2C)c(C)c1,76.1% (active)
2,COc1cc2c(cc1O)[C@H](Cc1ccc(Oc3cc(C[C@@H]4NCCc5cc(OC)c(O)cc54)ccc3O)cc1)NCC2,44.2% (active)
3,N#C/C(=C\c1ccc(N2CCOCC2)o1)C(=O)N1CCOCC1,165% (active)
4,Cn1c2ccccc2c2cc(/C=C(\NC(=O)c3ccccc3)C(=O)NCC(=O)O)ccc21,92.9% (active)
5,CC[n+]1cc(C)ccc1/C=C/c1ccc(N(C)C)cc1,51.2% (active)
6,Cc1ccc(Nc2nc(Cl)c(C=O)s2)cc1,77.2% (active)
7,O=[N+]([O-])c1ccc(N/N=C/c2ccccc2)cc1,52.2% (active)
8,COc1ccc(Cc2nc(-c3ccccn3)no2)cc1OC,13.1%
9,N#C/C(=C/c1ccc(N2CCOCC2)o1)C(=O)N1CCOCC1,178% (active)
10,NC(=O)c1c(Nc2nc3c(F)cccc3s2)sc2c1CCCC2,97.8% (active)
11,Oc1ccc(/C=N/Nc2nc(-c3ccccc3F)nc3ccccc23)c(O)c1,41.4% (active)
12,CN1C(=O)/C(=C/C=C2\SCCN2C)OC1=S,165% (active)
13,CC(C)(C)c1ccc(/C=C2\Oc3c(ccc(O)c3CN3CCN(CCO)CC3)C2=O)cc1,45.6% (active)
14,Cc1cc(/C=C2/SC(=O)N(CC(=O)N3CCCC3)C2=O)ccc1N1CCOCC1,78.1% (active)
15,O=C(N/N=C/c1sc(N2CCCCC2)nc1-c1cccs1)c1cccnc1,51.2% (active)
16,COc1cc(/C=C(\C#N)c2nc3ccccc3[nH]2)ccc1O,112% (active)
17,CCN(CC)c1ccc2cc(C(N)=O)/c(=N\NC(=O)c3ccncc3)oc2c1,135% (active)
18,Fc1ccc2nc(Nc3nc4c(s3)CCCC4)sc2c1,37.5% (active)
19,Cc1ccc(-c2nn(-c3ccccc3)cc2/C=C2\SC(=S)N(CCCCCC(=O)O)C2=O)o1,73.6% (active)
20,CCOc1nnc(C)c2c(C)n(-c3cccc(Cl)c3)nc12,88.4% (active)
